# A selection: hits, their analogues and other compounds. The true share with any hit is near 19%.
# HT1080 IDH1KD tx: qHTS for induction of synthetic lethality in tumor cells producing 2HG: qHTS for the HT-1080-IDH1KD cell line; HT-1080 IDH1 knockdown viability, ATP luminescence, 48 h; Potency, µM (series often up to 46.1 µM), most hits filed as cytotoxic; 2% of 360,000 active
#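 Cytotoxicity counter-line: IDH1KD HT-1080, 48 h, CellTiter-Glo. Curves classed by r2, magnitude and activity.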
# HT1080NT lethal: qHTS for induction of synthetic lethality in tumor cells producing 2HG: qHTS for the HT-1080-NT fibrosarcoma cell line | Potency, µM (titrated, usually from 46.1 µM), hits mostly cytotoxic | HT-1080-NT fibrosarcoma viability, CellTiter-Glo ATP luminescence, 48 h | 1.6% of 360,000 active;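 also: NT is the 2HG producing partner of a matched IDH1 knockdown line; nearly all actives have a fitted effect of over 55% in size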
#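 Read-out is CellTiter-Glo luminescence after 10 minutes at room temperature, following 48 hours' compound treatment of HT-1080-NT cells (750 cells/well, RPMI, 5% FBS, 37 degrees C).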
# uPA generation: qHTS for Inhibitors of Cell Surface uPA Generation; Potency, µM (titrated, usually from 38.3 µM), usual class: inhibitors; cell surface uPA generation assay, qHTS; AID 540303, 2011; 0.31% of 330,000 active; active = well fitted inhibition curve with a large enough effect; inconclusive = small, poorly fitted or top-dose-only effect; inactive = no such curve, though single readings can be large or run the other way; tested in mouse RAW 264.7 cells; also: nearly all actives have a fitted effect of over 55% in size
# DT40 TDP1 no CPT: qHTS for Inhibitors of human tyrosyl-DNA phosphodiesterase 1 (TDP1): qHTS in cells in absence of CPT; DT40 Tdp1-/- hTDP1 cells, no CPT, ATP luminescence, 48 h; Potency, µM (titrated, usually from 46.2 µM), actives largely listed as inhibitors; 15% of 420,000 active; AID 686978, 2013; also: nearly all actives have a fitted effect of over 55% in size
#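 Chicken DT40 Tdp1-/- cells complemented with human TDP1, screened without camptothecin (DMSO vehicle only), 400 cells/well. Compounds pin-transferred, cells incubated at 37 °C for at least 48 hr. Growth read as ATP-dependent luminescence (CellTiter-Glo, 30 min at RT).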
# DT40 TDP1 CPT: qHTS for Inhibitors of human tyrosyl-DNA phosphodiesterase 1 (TDP1): qHTS in cells in presence of CPT; AID 686979, 2013; 12% of 420,000 active; Potency, µM (top dose mostly 46.2 µM), actives largely listed as inhibitors; chicken DT40 Tdp1-/-;hTDP1 cells + 20 nM CPT, ATP luminescence, 48 h; also: nearly all actives have a fitted effect of over 55% in size
#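 Chicken DT40 Tdp1-/- cells stably complemented with human TDP1 were seeded at 400 cells/well in medium containing 20 nM camptothecin, exposed to pin-transferred compounds, and grown at 37 °C for at least 48 hr. Viability was read as ATP luminescence.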
# IL-1B inflam inh: qHTS for Inhibitors of Inflammasome Signaling: IL-1-beta AlphaLISA Primary Screen; THP-1 LPS/ATP IL-1B secretion, AlphaLISA, 16 h; hits give low values; activity change, % at 57.5 µM; 4.7% of 360,000 active; in the data active = activity change below about -50%; inconclusive = mostly about -30% to -49%
#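 THP-1 cells pretreated 1 hr with compounds (up to 57.5 uM final), then stimulated with LPS (250 ng/mL final) plus ATP (1.25 mM final); secreted IL-1B measured by AlphaLISA after 16 hr, decreased signal indicating inhibition.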
# A number is an active result; – = inactive; ? = inconclusive; · = no result shown; ! = a repeat was not active. Unless noted, calls follow the shape of the dose curve; as a rule, active = well fitted curve in the direction sought with a large enough effect; inconclusive = small, poorly fitted or top-dose-only effect, or another doubt; inactive = no such curve, though single readings can be large; an effect the other way counts as inactive or inconclusive.
SMILES,HT1080 IDH1KD tx,HT1080NT lethal,uPA generation,DT40 TDP1 no CPT,DT40 TDP1 CPT,IL-1B inflam inh
CC(=O)Oc1ccc(C#C/C=C2\c3ccccc3C(=O)N2c2ccccc2)cc1,–,–,?,21µM,23µM,-100
Cn1nnnc1SCCNCc1ccccc1OCc1ccc(F)cc1,–,–,–,–,–,–
Cc1ccc(CNC(=O)c2ccc(-c3nc(CS(=O)c4ccccc4)c(C)o3)cc2)cc1 (configuration not stated),·,·,·,8.2µM,18µM,·
CC(=O)C1C(c2ccc(Cl)cc2)c2c(noc2C)CC1(C)O (configuration not stated),–,–,–,–,–,–
COc1ccc(C(=O)/C=C/Sc2nc3ccccc3o2)cc1,3.26µM,?,–,2.31µM,2.59µM,-94.8
c1ccc(Cn2sc(=Nc3ccccc3)nc2-c2ccccc2)cc1,·,·,·,–,–,·
COc1ccc(-c2cc(C(=O)N3CCCC(C(F)(F)F)C3)c3ccccc3n2)cc1OC (configuration not stated),–,–,–,21µM,?,?
CC(C)=CCN1CCN(Cc2c[nH]c3ccccc23)CC1CCO (configuration not stated),–,–,–,?,?,–
COc1cccc(/C=N/Nc2cc(-n3nc(C)cc3-c3ccccc3)ncn2)c1O,?,?,–,0.651µM,0.82µM,–
c1ccc(-n2c(-c3ccco3)nnc2N2CCOCC2)cc1,–,–,–,–,–,–
O=C(CCc1c[nH]c2ccccc12)N1CCN(S(=O)(=O)c2ccc(F)cc2)CC1,–,–,–,?,–,–
S=C(NCc1ccccc1)Nc1cccc2cnccc12,?,–,–,18.4µM,11.6µM,–
CCOC(=O)C1=C(O)C(=O)NC(c2ccccc2)=C(OC2CCCCC2)C1,–,–,–,23µM,?,–
O=C(Nc1cccc(-c2nnc(-c3ccccc3)o2)c1)C1CCCCC1,–,–,–,18µM,?,–
CCOc1cc(/C=N/NS(=O)(=O)c2ccccc2)ccc1OS(=O)(=O)c1ccc(C)cc1,–,–,–,–,?,–
CCOc1ccc(C(=O)N2CCc3ccccc32)cc1OCC,–,–,–,–,–,–
O=C(NCc1ccccc1Cl)C1CCC(=O)N(CC2CCCCC2)C1 (configuration not stated),–,–,–,–,–,–
CC1C(=O)C(C)C(c2cc(Cl)ccc2O)NC1c1cc(Cl)ccc1O (configuration not stated),23µM,16µM,–,–,?,-75
CCc1ccc(-c2csc(NC(=O)c3cccnc3)n2)cc1,?,–,–,16µM,?,–
CC(C)NC(=O)c1ccccc1NS(=O)(=O)c1ccc(Br)s1,–,?,–,21µM,?,–
COc1cc2[nH]c(=S)nc(NCc3ccc(Cl)cc3)c2cc1OC,–,–,–,?,?,–
COc1ccc(-c2nc3ccccc3c(=O)o2)cc1OC,–,–,–,–,–,–
CC1(C(=O)NCc2ccccc2)CCC(=O)N1CCCn1ccnc1 (configuration not stated),–,?,·,–,–,–
O=C(NCCc1ccccc1)[C@@H]1CC=C[C@@H]2CCN(C3CCCCC3)C(=O)[C@@H]21,–,–,–,?,20µM!,–
COc1ccccc1NS(=O)(=O)c1cc(NC(=O)c2[nH]c(C)c(C(C)=O)c2C)ccc1N1CCOCC1,–,–,–,2.9µM,7.3µM,–
SMILES,HT1080 IDH1KD tx,HT1080NT lethal,uPA generation,DT40 TDP1 no CPT,DT40 TDP1 CPT,IL-1B inflam inh
O=C(O)c1ccc2c(c1)C(=O)N(c1cc([N+](=O)[O-])ccn1)C2=O,–,–,–,–,–,–
CCn1c(SCc2ccccc2C)nc(=O)c2c(C(=O)OC)cc(C3CC3)nc21,·,·,·,15µM,12µM,·
COc1ccc(CNC(=O)[C@@H](NC(=O)C2CCN(C(=O)[C@@H](N)CCSC)CC2)C(C)C)cc1,–,–,–,–,–,–
Cc1ccc(/C=N/NC(=O)c2cc(C)oc2C)cc1,21µM,?,–,16µM,23µM,–
O=C(NCCc1ccccc1)c1cnc2sc(N3CCCCCC3)nn2c1=O,·,·,·,13µM,?,·
O=C(CSc1nc2ccccc2c(=O)n1CC1CCCO1)Nc1ccc(F)cc1 (configuration not stated),–,–,–,?,?,–
CCOc1cc(N2CCOCC2)c(OCC)cc1NC(=O)c1ccc(OC)cc1,–,–,–,7.3µM,6.5µM,–
COCCCNC(=O)C1CCCN(c2ncnc3onc(C)c23)C1 (configuration not stated),·,·,·,?,18µM,·
Fc1ccc(CNCCC(Cc2ccccc2)c2ccco2)cc1 (configuration not stated),–,?,–,?,–,-80
CCN(c1ccc(OC)cc1)S(=O)(=O)c1ccc2[nH]c(=O)ccc2c1,·,·,·,?,–,·
CCCSc1nc2sc3c(c2c(=O)n1-c1ccc(C)c(Cl)c1)CCN(C(C)=O)C3,·,·,·,23µM,23µM,·
CC(=O)Nc1cccc(-c2ccnc3c2CC(C(=O)NCc2ccc(N(C)C)cc2)O3)c1 (configuration not stated),?,?,·,18.4µM,13µM,–
Oc1ccc(C[C@H]2CN([C@@H](Cc3ccccc3)CN3CCCC3CN3C(=S)NC[C@@H]3Cc3ccccc3)C(=S)N2CCc2ccccc2)cc1 (some centres not stated),–,–,·,16µM,21µM,–
Cc1ncc([N+](=O)[O-])n1S(=O)(=O)c1cc(Br)ccc1Br,–,–,–,–,–,–
O=C(/C=C/c1cccnc1)c1ccc([N+](=O)[O-])cc1,–,?,–,?,–,–

# From PubChem
